Data: PubChem BioAssay (NCATS)
Results filed as inconclusive are left out. The source made the active and inactive calls. The call rests on the fitted dose curve; in most records, active means well fitted curve in the direction sought with a large enough effect; inconclusive means small, poorly fitted or top-dose-only effect, or another doubt; inactive means no such curve, though single readings can be large; an effect the other way counts as inactive or inconclusive. Peptide text beside a SMILES is read from it. * marks the point of attachment. AFC = O=c1cc(C(F)(F)F)c2ccc(N*)cc2o1

How the values were obtained:
[1] = molecular target: Cellular tumor antigen p53 (Homo sapiens) (UniProt P04637); experiment: Primary qHTS for small molecule compounds that upregulate eGFP-tagged delta133p53alpha (in N-terminal) cells. (AID 2060322); conditions: NCI-H358 eGFP-delta133p53alpha fluorescence, 24 h; activation: active compounds read high;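 further: cells pre-induced with doxycycline then dosed without doxycycline; series mostly up to about 56 µM; 0% = DMSO vehicle and 100% = reference activator; nearly all actives have a fitted effect of over 75% in size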
Sequence of Cellular tumor antigen p53 (Homo sapiens) (P04637 whole entry, looked up): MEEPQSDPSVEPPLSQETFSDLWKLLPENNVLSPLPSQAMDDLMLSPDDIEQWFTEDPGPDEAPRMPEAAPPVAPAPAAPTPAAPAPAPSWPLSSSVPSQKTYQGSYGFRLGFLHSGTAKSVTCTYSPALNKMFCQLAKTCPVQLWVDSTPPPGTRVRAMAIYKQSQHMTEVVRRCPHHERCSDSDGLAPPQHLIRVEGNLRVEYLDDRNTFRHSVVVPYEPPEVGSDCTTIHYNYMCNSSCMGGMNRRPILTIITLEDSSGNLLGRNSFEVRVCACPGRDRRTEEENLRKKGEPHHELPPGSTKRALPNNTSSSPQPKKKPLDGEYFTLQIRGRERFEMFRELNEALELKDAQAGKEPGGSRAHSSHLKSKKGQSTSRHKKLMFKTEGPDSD
Summary of the method: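 NCI-H358 cells pre-induced 24 h with 10 ng/ml doxycycline for eGFP-delta133p53alpha, plated dox-free and exposed 24 h at 37C to titrated compounds. Fixed, Hoechst-stained; gated GFP peak intensity by laser scanning cytometry, normalized to DMSO (0%) and 57.5 uM 5-azacytidine (100%).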

[2] = molecular target: Aldehyde dehydrogenase, mitochondrial (Homo sapiens) (UniProt P05091); experiment: qHTS for Inhibitors of the Aldehyde Dehydrogenase Family (ALDH2) Primary screen (AID 2061308);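 further: plate controls were vehicle for no effect and reference inhibitor for full effect; nearly all actives have a fitted effect of over 55% in size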
[3] = molecular target: Retinaldehyde dehydrogenase 3 (Homo sapiens) (UniProt P47895); experiment: qHTS for Inhibitors of the Aldehyde Dehydrogenase Family (ALDH1A3) Primary screen (AID 2061315);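 further: plate controls were DMSO vehicle for no effect and reference inhibitor for full effect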

C=C1CC23CC1CCC2C12OC(=O)C(C)(C(O)C(O)C1O)C2C3C(=O)O (configuration not stated)
inactive: activation [1] 2.68% | Potency [2] | Potency [3]

C/C=C(/C)C(=O)OC1C=C2C3C(C)C(C)C(OC(=O)C(C)C(C)O)CC3(C)CCC2(C)C2(C)CC(OC(C)=O)C3C(C)(C)C(O)C(=O)CC3(C)C12 (configuration not stated)
inactive: activation [1] -17% | Potency [2] | Potency [3]

CC(C)(C)Oc1ccc(OCC2Cc3ccccc3CN2C(=O)c2cccc3ccccc23)cc1 (configuration not stated)
inactive: activation [1] -10.5% | Potency [2] | Potency [3]

C=C1C(=O)O[C@@H]2[C@H]1CCC(C)=C(CCC(=O)O)[C@@]2(C)O
inactive: activation [1] -18.3% | Potency [2] | Potency [3]

CCCOc1ccc(S(=O)(=O)N2CCN(CCO)CC2)cc1-c1nc2c(CCC)cn(CC)c2c(=O)[nH]1
inactive: activation [1] -0.893% | Potency [2] | Potency [3]

Nc1nc2c(ncn2[C@@H]2O[C@@H]3COP(=O)(O)O[C@H]3[C@H]2O)c(=O)[nH]1
inactive: activation [1] 12.3% | Potency [2] | Potency [3]

O=[N+]([O-])c1ccc(Oc2ccc3c(c2)CCC(c2ccccc2)O3)nc1 (configuration not stated)
inactive: activation [1] 2.33% | Potency [2] | Potency [3]

C[C@H]1CCN2C[C@]34C[C@@]5(C(=O)Nc6c5ccc5c6OC=CC(C)(C)O5)C(C)(C)C3C[C@]12C(=O)N4C (some centres not stated)
inactive: activation [1] 5.34% | Potency [2] | Potency [3]

C[C@@H]1O[C@@H](O[C@H]2[C@H](O)[C@@H](O)[C@H](OC3CCC4(C)C5CCC(C)(C(CO)OC6OC(CO)C(O)C(O)C6O)CC5=CCC4C3(C)C)O[C@@H]2CO)[C@H](O)[C@H](O)[C@H]1O (some centres not stated)
inactive: activation [1] -22.9% | Potency [2] | Potency [3]

C[C@@H]1C[C@@H]([C@@H](O)C(C)(C)O)O[C@H]2C[C@@]3(C)C(=C12)C[C@H](O)[C@H]1[C@@]2(C)CCC(=O)C(C)(C)C2CC[C@@]13C (some centres not stated)
inactive: activation [1] -6.87% | Potency [2] | Potency [3]

CC12CCC(OC3OC(CO)C(O)C(O)C3OC3OC(CO)C(O)C(O)C3O)CC1CCC1C2CCC2(C)/C(=C3/COC(=O)C3)CCC12O (configuration not stated)
inactive: activation [1] -0.763% | Potency [2] | Potency [3]

COC1CC(=O)CCC(C)OC(=O)CC1O (configuration not stated)
inactive: activation [1] -6.87% | Potency [2] | Potency [3]

COC(=O)C[C@@H]1C(C(=O)O)=CO[C@@H](O[C@@H]2O[C@H](CO)[C@@H](O)[C@H](O)[C@H]2O)/C1=C\COC(=O)/C=C\c1ccccc1
inactive: activation [1] 26% | Potency [2] | Potency [3]

NC1CCCCN(c2c(F)cc3c(=O)c(C(=O)O)cn(C4CC4)c3c2Cl)C1 (configuration not stated)
inactive: activation [1] -8.59% | Potency [2] | Potency [3]

C=C1CCC2C(C)(C(=O)O)CCCC2(C)C1CCC1=CCOC1=O (configuration not stated)
inactive: activation [1] 31.2% | Potency [2] | Potency [3]

COc1c2c(c(C)c3c1C(=O)OC3)O[C@@]1(C)C[C@@H](O)[C@]34O[C@](OC)(CC[C@]3(C)[C@H]1C2)OC4(C)C
inactive: activation [1] -1.53% | Potency [2] | Potency [3]

C=C1C(=O)OC[C@H]2C(C(=O)O)=CC3CC(C)(C)C[C@@]132 (some centres not stated)
inactive: activation [1] 13.4% | Potency [2] | Potency [3]

CC(C)C(C(=O)N(C)C(C)C(N)=O)N(C)C(=O)C1CCCN1C(=O)/C=C/C=C/C(O)C(C)O (configuration not stated)
inactive: activation [1] -23.7% | Potency [2] | Potency [3]

C=C1CC2(C(=O)O)CC1CCC2C1(C)CCCC2(C)C(=O)OC(O)C21 (configuration not stated)
inactive: activation [1] -6.87% | Potency [2] | Potency [3]

C/C=C(\C)C1C(C)=CC2CCC(OS(=O)(=O)O)C(C)C2C1/C=C/C=C/C(=O)O (configuration not stated)
inactive: activation [1] 0.893% | Potency [2] | Potency [3]

C=C1C[C@]23C[C@H]1[C@@H](O)C[C@H]2[C@@]12C=C[C@H](O)[C@@](C)(C(=O)O1)[C@H]2[C@@H]3C(=O)O
inactive: activation [1] -13% | Potency [2] | Potency [3]

C[C@]12CC/C(=N\OCC(=O)O)C=C1CC[C@@H]1[C@@H]2[C@@H](O)C[C@@]2(C)[C@H]1CC[C@]2(O)C(=O)CO
inactive: activation [1] 5.67% | Potency [2] | Potency [3]

C=C1[C@H](OC(C)=O)[C@H]2[C@@H](OC(=O)c3ccccc3)[C@@H](C)C[C@]2(O)[C@@H](OC(C)=O)[C@H](C)/C=C/C(C)(C)C(=O)[C@H](OC(C)=O)[C@H]1OC(C)=O
inactive: activation [1] -3.57% | Potency [2] | Potency [3]

C[C@@H]1O[C@@H](O[C@H]2[C@H](O[C@H]3[C@H](O)[C@@H](C(=O)O)O[C@@H](O[C@H]4CC[C@@]5(C)C(CC[C@]6(C)C5CC[C@]57OC[C@@]8(CCC(C)(C)CC85)[C@H](O)C[C@]76C)C4(C)C)[C@@H]3O[C@@H]3O[C@H](CO)[C@@H](O[C@@H]4OC[C@@H](O)[C@H](O)[C@H]4O)[C@H](O)[C@H]3O)O[C@H](CO)[C@H](O)[C@@H]2O)[C@H](O)[C@H](O)[C@H]1O (some centres not stated)
inactive: activation [1] -6.87% | activity change, negative = inhibition [2] 5.88% [at 11.2 µM] | activity change, negative = inhibition [3] -5.39% [at 11.2 µM]

Nc1ncnc2c1ncn2CCNCCCCCO
inactive: activation [1] -0.333% | Potency [2] | Potency [3]

O=C(Nc1ccc(C(O)(C(F)(F)F)C(F)(F)F)cc1)c1ccc(C(F)(F)F)cc1
inactive: activation [1] 0% | Potency [2] | Potency [3]

C[C@@H]1O[C@@H](O[C@H]2[C@H](O)[C@@H](O[C@@H]3O[C@H](CO)[C@@H](O)[C@H](O[C@@H]4O[C@H](CO)[C@@H](O)[C@H](O)[C@H]4O)[C@H]3O)[C@H](O[C@H]3CC[C@@]4(C)C(=CC[C@@H]5C4CC[C@@]4(C)C5C[C@@H]5OC6(CC[C@@](C)(CO[C@@H]7O[C@H](CO)[C@@H](O)[C@H](O)[C@H]7O)O6)[C@@H](C)[C@@H]54)C3)O[C@@H]2CO)[C@H](O)[C@H](O)[C@H]1OC1OC(CO)C(O)C(O)C1O (some centres not stated)
inactive: activation [1] 13% | activity change, negative = inhibition [2] -9.01% [at 11.2 µM] | activity change, negative = inhibition [3] -22.4% [at 11.2 µM]

C=C(C)C(O)COc1ccc(CC(=O)O)cc1 (configuration not stated)
inactive: activation [1] 8.93% | Potency [2] | Potency [3]

O=C1C[C@@]2(C(=O)N1)C(=O)N(Cc1ccc(Br)cc1F)C(=O)c1cccn12
inactive: activation [1] -11.7% | Potency [2] | Potency [3]

C[C@@H]1O[C@@H](O[C@H]2[C@H](O[C@H]3[C@H](O[C@H]4CC[C@@]5(C)C(CC[C@]6(C)C5CC=C5[C@@H]7CC(C)(C)C[C@@H](O)[C@]7(C)CC[C@]56C)[C@@]4(C)CO)O[C@H](C(=O)O)[C@@H](O)[C@@H]3O)OC[C@H](O)[C@@H]2O)[C@H](O)[C@H](O)[C@H]1O (some centres not stated)
inactive: activation [1] 3.82% | Potency [2] | Potency [3]

COC1=CC(=O)O[C@@H](CCc2ccccc2)[C@@H]1O
inactive: activation [1] -13% | Potency [2] | Potency [3]

N#Cc1cc(-c2n[nH]c(-c3ccncc3)n2)ccn1
inactive: activation [1] 4.46% | Potency [2] | Potency [3]

CC1(C)CCCC2(C)C3=C(C(=O)OC3O)C(O)CC12 (configuration not stated)
inactive: activation [1] 9.92% | Potency [2] | Potency [3]

O=C(O)c1cccc(-c2ccc(-c3cn(C(=O)N4CCCCC4Cc4ccccc4)nn3)cc2)c1 (configuration not stated)
inactive: activation [1] -9.67% | Potency [2] | Potency [3]

CCC(=O)N[C@@H]1Cc2ccccc2[C@H](c2ccccc2)C1
inactive: activation [1] -0.333% | Potency [2] | Potency [3]

CN1CCc2cc(Cl)c(O)cc2[C@@H](c2cccc3c2OCC3)C1
inactive: activation [1] -1.67% | Potency [2] | Potency [3]

COc1c(OC2OC(CO)C(O)C(O)C2O)ccc(O)c1C(=O)OCc1ccccc1O[C@@H]1O[C@H](CO)[C@@H](O)[C@H](O)[C@H]1O (some centres not stated)
inactive: activation [1] 3.82% | Potency [2] | Potency [3]

CC(CCC1(O)OC2CC3C4CC=C5CC(O[C@@H]6O[C@H](CO)[C@@H](O[C@@H]7O[C@@H](C)[C@H](O)[C@@H](O)[C@H]7O)[C@H](O)[C@H]6O[C@@H]6O[C@@H](C)[C@H](O)[C@@H](O)[C@H]6O)CCC5(C)C4CCC3(C)C2C1C)CO[C@@H]1O[C@H](CO)[C@@H](O)[C@H](O)[C@H]1O (some centres not stated)
inactive: activation [1] 8.04% | Potency [2] | Potency [3]

CC(C)=CCCC1(C)Oc2cc3c(c4c2C2C(O4)C(C)(O)CCC21)CN(C(CCC(=O)O)C(=O)O)C3=O (configuration not stated)
inactive: activation [1] -3.05% | Potency [2] | Potency [3]

CC(=O)OCCC(C)CCC1C(C)(O)CCC2C(C)(C)CCCC21C (configuration not stated)
inactive: activation [1] 6.87% | Potency [2] | Potency [3]

Nc1ncnc2c1ncn2[C@H]1O[C@@H](C(=O)N2CCN(CC(=O)Nc3cccc4c3CNC4=O)CC2)[C@H](O)[C@@H]1O
inactive: activation [1] -24.3% | Potency [2] | Potency [3]

CC(C)Oc1ccc(-c2nc(-c3cccc4c3CCC4NCCC(=O)O)no2)cc1C#N (configuration not stated)
inactive: activation [1] 0% | Potency [2] | Potency [3]

CC(C(=O)Nc1cc(C#N)ccc1CCCC(=O)O)c1ccc(F)c2ccccc12 (configuration not stated)
inactive: activation [1] 17.9% | Potency [2] | Potency [3]

Cn1nccc1-c1ccccc1Oc1ccc(S(=O)(=O)Nc2nccs2)cc1C#N
inactive: activation [1] 3.67% | Potency [2] | Potency [3]

CC(=O)OC[C@]12[C@H](OC(C)=O)[C@H](OC(=O)c3ccccc3)[C@@H]3[C@@H](OC(C)=O)[C@]1(OC3(C)C)[C@H](C)C[C@H](OC(C)=O)[C@@H]2OC(=O)c1ccccc1
inactive: activation [1] 3.05% | Potency [2] | Potency [3]

COc1ccc2c(NC(=O)Nc3cccc(C(F)(F)F)n3)ccnc2c1
inactive: activation [1] 16.1% | Potency [2] | Potency [3]

Nc1ccc(-n2nc(C(F)(F)F)cc2C(F)(F)F)cc1
inactive: activation [1] 0.893% | Potency [2] | Potency [3]

CC(NC(=O)[C@H](Cc1ccccc1)NC(=O)OCc1ccccc1)C(=O)CF (some centres not stated)
inactive: activation [1] -5.67% | Potency [2] | Potency [3]

CC(=O)N[C@@H](Cc1c[nH]c2ccccc12)C(=O)N[C@@H](CCC(=O)O)C(=O)N[C@@H](Cc1cnc[nH]1)C(=O)N[C@@H](CC(=O)O)C(=O)Nc1ccc2c(C(F)(F)F)cc(=O)oc2c1 (Ac-WEHD-{AFC})
inactive: activation [1] -4.33% | Potency [2] | Potency [3]
